# Source: PubChem BioAssay (Tox21)
# Results filed as inconclusive are left out. A number with no mark means an inactive call. Calls of active or inactive are those of the source. The call rests on the fitted dose curve; in most records, active means well fitted cell-killing curve with a large enough effect in the repeat runs; inconclusive means weak or mixed curves, or effect the other way; inactive means no such curve, though single readings can be large or run the other way. Starred links: 1 amine or outer side, 2 acyl side, 3 side chain; linkers in the order of their positions; H or OH if unused. Positions of bridges follow the written chain, without caps; N, C: chain ends. Non-standard residues stand in square brackets, D forms with d. Residues, ends and D or L forms follow the SMILES beside them. *: point of attachment. X5 = NC1=N[C@@H]([C@H](N[*:1])C(=O)[*:2])C[C@H](O)N1; ΔAla(Z-3-ureido) = NC(=O)N/C=C(\N)C(=O)O; β3hOrn = NCCC[C@H](N)CC(=O)*; Orn = NCCC[C@H](N)C(=O)O; Dap = NC[C@H](N)C(=O)O; Mpa = O=C(O)CCS
# Assay: qHTS assay to identify aromatase inhibitors - cell viability counter screen (AID 743084);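 further: cells stimulated with testosterone during compound exposure; nearly all actives have a fitted effect of over 55% in size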
# Conditions: MCF-7 aro ERE viability, CellTiter-Fluor, 24 h; series mostly up to 70.3 µM; activity change, negative = cytotoxicity: at the top concentration
# On the % scale 0 is the no-effect control and ±100 the full control effect; potency means the concentration at half of the fitted maximal effect.
Structure (SMILES),"activity change, negative = cytotoxicity",Potency
CC(=O)O[C@H]1CC[C@@]2(C)C(=CC[C@@H]3[C@@H]2CC[C@]2(C)C(c4cccnc4)=CC[C@@H]32)C1,5.39%,
CC(=O)[C@@]1(O)CC[C@H]2[C@@H]3C=C(Cl)C4=CC(=O)[C@@H]5C[C@@H]5[C@]4(C)[C@H]3CC[C@@]21C,0.951%,
CCCCC(F)(F)[C@@]1(O)CC[C@H]2[C@@H](CC(=O)[C@@H]2CCCCCCC(=O)O)O1,4.47%,
CCCCCCCCCCCCCCCC(=O)O[C@@H]1CC(C)=C(/C=C/C(C)=C/C=C/C(C)=C/C=C/C=C(C)/C=C/C=C(C)/C=C/C2=C(C)C[C@@H](OC(=O)CCCCCCCCCCCCCCC)CC2(C)C)C(C)(C)C1,-3.48%,
O=C(CCCN1CCC(n2c(=S)[nH]c3ccccc32)CC1)c1ccc(F)cc1,-2.39%,
CN1CCN(C2=Nc3ccccc3Cc3ccccc32)CC1,5.12%,
Cc1ccc(C2(O)CCN(CCCC(=O)c3ccc(F)cc3)CC2)cc1,1.5%,
C[C@@H]1C/C=C/C=C/C=C/C=C/[C@H](O[C@@H]2O[C@H](C)[C@@H](O)[C@H](N)[C@@H]2O)C[C@@H]2O[C@](O)(C[C@@H](O)C[C@H]3O[C@@H]3/C=C/C(=O)O1)C[C@H](O)[C@H]2C(=O)O,-6.89%,
O=C(O[C@H]1CN2CCC1CC2)N1CCc2ccccc2[C@@H]1c1ccccc1,-0.835%,
CC(CC(c1ccccc1)c1ccccc1)NC(C)(C)C (stereo not drawn),4.36%,
O=C(OCCO)c1ccccc1O,-1.63%,
CCOc1ccc(N=C(C)Nc2ccc(OCC)cc2)cc1,2.97%,
c1ccc2c(c1)Sc1ccccc1N2CCN1CCCC1,-19.2%,
NCCCNCCCCNC(=O)C(O)NC(=O)CCCCCCN=C(N)N (stereo not drawn),3.23%,
CCOc1ccc(C[C@H]2NC(=O)CCSSC[C@@H](C(=O)N3CCC[C@H]3C(=O)N[C@@H](CCCN)C(=O)NCC(N)=O)NC(=O)[C@H](CC(N)=O)NC(=O)[C@H]([C@@H](C)O)NC(=O)[C@H]([C@@H](C)CC)NC2=O)cc1 ([Mpa][dY](Et)ITNCP[Orn]G-NH2; disulfide 1-6),-3.5%,
CCCCCCCN(CC)CCCC(O)c1ccc(NS(C)(=O)=O)cc1 (stereo not drawn),3.35%,
CCOC(=O)[C@H](CCc1ccccc1)N[C@@H](C)C(=O)N1CC2(C[C@H]1C(=O)O)SCCS2,-1.73%,

Structure (SMILES),"activity change, negative = cytotoxicity",Potency
COc1ccc(CCNC[C@H](O)c2ccc(O)cc2)cc1OC,-2.6%,
CC#CCC(C)[C@H](O)/C=C/[C@@H]1[C@H]2C/C(=C/CCCC(=O)O)C[C@H]2C[C@H]1O (stereo partly drawn),-3.83%,
CCC(=O)OCC(=O)[C@@]1(OC(=O)CC)[C@@H](C)C[C@H]2[C@@H]3CCC4=CC(=O)C=C[C@]4(C)[C@@]3(F)[C@@H](O)C[C@@]21C,0.908%,
CN1CCN(CCC=C2c3ccccc3Sc3ccc(S(=O)(=O)N(C)C)cc32)CC1,,29.8 µM (active)
C/C=C(/CC[C@@H](C)[C@H]1CC[C@H]2C3=CC[C@H]4[C@H](C)[C@@H](O)CC[C@]4(C)[C@H]3CC[C@]12C)C(C)C,3.63%,
CCCC(=O)O[C@]1(C(=O)COC(=O)CC)[C@@H](C)C[C@H]2[C@@H]3CCC4=CC(=O)C=C[C@]4(C)[C@@]3(F)[C@@H](O)C[C@@]21C,-25.3%,
CN[C@@H]1[C@@H](O)[C@@H](O[C@@H]2[C@@H](O)[C@H](OC3OC(CN)=CCC3N)[C@@H](N)C[C@H]2N)OC[C@]1(C)O (stereo partly drawn),14% [at 32.5 µM],
CCOC(=O)Cc1cccc(-c2cc(CCCCCCc3ccc(O[C@H]4O[C@H](COC(C)=O)[C@@H](OC(C)=O)[C@H](OC(C)=O)[C@@H]4OC(C)=O)c(-c4cccc(CC(=O)OCC)c4)c3)ccc2O[C@H]2O[C@H](COC(C)=O)[C@@H](OC(C)=O)[C@H](OC(C)=O)[C@@H]2OC(C)=O)c1,-3.04%,
CCCCOC(=O)C(=O)Nc1cccc(-c2nn[nH]n2)c1,11.8%,
CC(CN1c2ccccc2Sc2ccc(S(=O)(=O)N(C)C)cc21)N(C)C (stereo not drawn),-15%,
NCCC(=O)[N-][C@@H](Cc1cnc[nH]1)C(=O)O.[Zn],15.4%,
COc1ccc(CNCC(O)COc2ccc3[nH]c(=O)ccc3c2)cc1OC (stereo not drawn),-0.0152%,
c1cnc2cc3c(cc2n1)[C@@H]1CNC[C@H]3C1,4.34%,
CCC(=O)OCC(=O)[C@@]1(OC(=O)CC)[C@H](C)C[C@H]2[C@@H]3CCC4=CC(=O)C=C[C@]4(C)[C@@]3(F)[C@@H](O)C[C@@]21C,-2.18%,
NCCC[C@H](N)CC(=O)N[C@H]1CNC(=O)[C@H]([C@H]2C[C@H](O)NC(N)=N2)NC(=O)/C(=C/NC(N)=O)NC(=O)[C@H](CO)NC(=O)[C@H](CO)NC1=O (β3hOrn-[Dap]SS[ΔAla(Z-3-ureido)][X5]; lactam 1-C),10.8%,
CC(=O)[C@@]1(O)CC[C@H]2[C@@H]3C=C(Cl)C4=CC(=O)CC[C@]4(C)[C@H]3CC[C@@]21C,-11.6%,
